Assay outcomes deposited in PubChem BioAssay by several laboratories.
An excerpt weighted towards active compounds, which were near 5.9% of everything screened.
GAA850 FXN act: frataxin GAA850 promoter activation. AID 540364. activation, % at 6 µM. HEK293 lucGAA850 FXN promoter luciferase reporter, 24 h; percent of 10 µM SAHA response. 360,000 tested, 0.56% active;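 active = activation above the average of all compounds screened plus 3 SD, cutoff fixed separately per campaign, cut at about 7.5% in these data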;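 note: 0% = DMSO wells and 100% = 10 µM SAHA wells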
AHR activator: human AHR activation; 320,000 tested, 2.5% active; AHR-responsive luciferase reporter cells, luminescence; P35869; activation, % at 5 µM; in the data active = activation above about 47%;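 note: 0% = vehicle wells and 100% = reference agonist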
Target sequence (P35869 whole entry, looked up): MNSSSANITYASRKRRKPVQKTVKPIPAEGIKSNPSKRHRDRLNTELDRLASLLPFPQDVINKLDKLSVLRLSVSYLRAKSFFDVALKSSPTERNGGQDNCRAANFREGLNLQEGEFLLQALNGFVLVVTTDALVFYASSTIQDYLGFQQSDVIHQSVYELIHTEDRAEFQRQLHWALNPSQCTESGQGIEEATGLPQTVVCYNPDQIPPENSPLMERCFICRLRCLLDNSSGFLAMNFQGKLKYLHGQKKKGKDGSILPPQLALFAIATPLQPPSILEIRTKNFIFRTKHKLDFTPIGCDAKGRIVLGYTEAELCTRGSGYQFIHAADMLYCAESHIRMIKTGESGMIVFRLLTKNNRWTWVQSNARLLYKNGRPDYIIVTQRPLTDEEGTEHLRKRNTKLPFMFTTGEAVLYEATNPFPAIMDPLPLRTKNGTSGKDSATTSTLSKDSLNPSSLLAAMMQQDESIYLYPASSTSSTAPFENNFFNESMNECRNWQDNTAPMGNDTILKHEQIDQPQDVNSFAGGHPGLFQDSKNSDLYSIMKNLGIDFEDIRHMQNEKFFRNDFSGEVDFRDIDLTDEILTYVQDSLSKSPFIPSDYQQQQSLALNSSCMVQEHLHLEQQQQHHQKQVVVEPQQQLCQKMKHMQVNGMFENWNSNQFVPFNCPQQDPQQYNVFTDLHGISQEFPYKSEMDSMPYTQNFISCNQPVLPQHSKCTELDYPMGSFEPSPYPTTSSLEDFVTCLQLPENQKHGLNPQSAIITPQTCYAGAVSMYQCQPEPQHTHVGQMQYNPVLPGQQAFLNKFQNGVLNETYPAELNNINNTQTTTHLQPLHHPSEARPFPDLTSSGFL
HSP90 inh: inhibitors of HSP90 luciferase refolding in rabbit reticulocyte lysate; luciferase refolding luminescence, 3 h; inhibition, % at 5.6 µM; 290,000 tested, 0.91% active;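 active = inhibition above the screen-wide mean plus 3 SD, computed separately per campaign, cut at about 16% in these data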;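 note: 0% = DMSO wells and 100% = 60 µM geldanamycin wells; inhibitors lower the luminescence because luciferase stays unfolded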
NR0B1 inh: NR0B1 (DAX1) inhibition. P51843. HEK293 Gal4-DAX1 luciferase reporter, luminescence. inhibition, % at 6.75 µM. 340,000 tested, 0.99% active;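 active = inhibition above the mean over all tested compounds plus 3 SD, cut at about 4.2% in these data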;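 note: 0% = DAX1-transfected cells with DMSO and 100% = empty-vector control cells with DMSO; inhibition shows as a rise in luminescence from relieved DAX1 repression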
HSF1 inh: HSF1 inhibition; 300,000 tested, 0.77% active; NIH3T3-HGL HSE-luciferase, MG132-induced, luminescence 8 h; hits give low values; activity change, negative = inhibition, % at 7.5 µM (by protocol);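 active = more than half of replicate wells show activity change below -50%, luminescence cut by over half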;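 note: luciferase reports HSF-1 transcriptional activity via heat shock element; 0% = median of DMSO wells and -100% = zero luminescence signal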
HSF-1 act: increases HSF-1 driven luciferase reporter signal; NIH3T3-HGL HSF-1 luciferase reporter, MG132, 8 h; 100% = twice DMSO control signal; 300,000 tested, 1.7% active; activation, % at 9 µM; AID 504408;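 active = mean replicate activation of at least 50% with a set share of replicates each reaching 50%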;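 note: 0% = median of the neutral control wells and 100% = twice that signal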
* hit, by the source's call; nt = not tested or not shown.

SMILES | GAA850 FXN act | AHR activator | HSP90 inh | NR0B1 inh | HSF1 inh | HSF-1 act
COc1ccc(NC(=O)C(=O)N2N=C3CCCCC3C2(O)C(F)(F)F)cc1 (stereo unspecified) | 1 | 28 | 0 | 0 | -10 | -18
CC1CCCCC1NC(=O)C1CCC(CNS(=O)(=O)c2ccc3c(c2)C(C)(C)C(=O)N3C)CC1 (stereo unspecified) | 2 | nt | nt | nt | nt | nt
Fc1ccc(NC(=S)Nc2ccccc2Cl)cc1 | -1 | -3 | 0 | -1 | -2 | 25
Nc1c(C(=O)c2ccc(Br)s2)oc2ccccc12 | 3 | 68* | -1 | 0 | 11 | 25
CNc1cncc(-c2cccc(C(=O)NC3CC3)c2)n1 | 4 | nt | nt | nt | nt | nt
CCOC(=O)Cn1c(=O)oc2cc(S(=O)(=O)NCCC(C)C)ccc21 | 1 | 1 | -2 | 0 | -70* | -75
COc1ccc(C(=O)Nc2ccc3ccccc3c2)cc1OC | 3 | 2 | 2 | 2 | 25 | 64*
CSc1ccc(Cc2ccc(Cl)cc2Cl)nn1 | 1 | 6 | 2 | 4.3* | 5 | 2
CCN(CC)S(=O)(=O)c1ccc(F)c(C(=O)OC2CC(C)OC2=O)c1 (stereo unspecified) | -1 | -1 | 0 | 0 | -6 | -2
O=C(COC(=O)C1=COCCO1)Nc1ccc([N+](=O)[O-])cc1C(F)(F)F | 1 | 2 | nt | 1 | nt | nt
O=C(N/N=C\c1c(O)ccc2ccccc12)c1cncc(Br)c1 | -7 | 67* | -6 | 0 | -16 | -21
CC(/C=C/C(=O)c1ccc(C)cc1)=C\c1ccccc1 | 3 | 64* | 2 | 5.3* | 9 | 15
CC(C)Cc1ccc(/C=C/C(=O)N2CCCCC2)cc1 | 5 | 12 | -4 | 3 | 30 | 58*
Cn1c(SCC(=O)NC2CC2)nnc1-c1ccc(Cl)cc1 | 2 | -1 | nt | 1 | nt | nt
CCN(CC)CCn1nc2c3c(cccc3c1=O)-c1ccccc1-2 | 5 | 24 | 2 | -2 | 106 | 173*
CCN(c1ccccc1)S(=O)(=O)c1ccc(Cl)c(NC(=O)CSc2nnc(C)s2)c1 | 0 | 0 | 4 | 0 | -66* | -73
Cc1c(NC(=O)CSc2nnc3c4ccccc4n(CCc4ccccc4)c3n2)c(=O)n(-c2ccccc2)n1C | -9 | -4 | -4 | -3 | 66 | 88*
O=C1CCN(C(=O)CSc2ccc(Cl)cc2)N1 | 2 | 4 | 5 | 5.8* | -2 | 7
CN(CCCC(=O)Nc1ccc(Br)cc1F)S(=O)(=O)c1ccccc1 | 0 | 6 | 5 | -2 | 1 | 29
COc1cc(CNc2ccc3[nH]c(=O)[nH]c3c2)ccc1OCc1ccc(F)cc1 | 5 | 2 | -5 | -1 | 21 | 41
COc1ccc(/C=N/Nc2ncc(C(F)(F)F)cc2Cl)cc1OC | 0 | 2 | 2 | 1 | -8 | 2
Cc1ccccc1N1CCN(C2CCCN(C(=O)CCc3c(C)noc3C)C2)CC1 (stereo unspecified) | 3 | 2 | 2 | -1 | 24 | 35
CN(C(=S)NC(=O)c1ccccc1)C1CCCCC1 | 2 | 1 | 2 | 1 | -13 | -5
O=S1(=O)CC(O)C(Nc2ccccc2)C1 (stereo unspecified) | -4 | 1 | 7 | 1 | -9 | 2
O=C(NCc1ccc2c(c1)OCO2)c1ccc2c(=O)n(C3CCCC3)c(=O)[nH]c2c1 | 2 | 8 | 2 | 4.9* | 0 | 0
SMILES | GAA850 FXN act | AHR activator | HSP90 inh | NR0B1 inh | HSF1 inh | HSF-1 act
Cc1ccc(C(=O)N/N=C\c2ccncc2)s1 | 3 | 55* | 0 | 1 | -2 | -2
COC(=O)c1c(NC(=O)c2nn(C)cc2Cl)sc2c1CCCC2 | -3 | -4 | 2 | 0 | 15 | 58*
Nc1c2c(nc3ccc(Br)cc13)N(Cc1ccccc1)CC2 | 1 | 50* | 3 | 1 | 5 | 23
CNC(=O)OC(C)CNS(=O)(=O)c1ccc(C)cc1 (stereo unspecified) | 1 | -1 | -2 | 1 | 0 | -6
Cc1ccc(C(=O)C2=C(O)C(=O)N(CC3CCCO3)C2c2ccccc2F)o1 (stereo unspecified) | -3 | -1 | -1 | -1 | -7 | 19
COc1cc2c(cc1OC)-c1nnnn1C(C)(C)C2 | 1 | -1 | 1 | 0 | 1 | 24
CCc1nc(N=C(N)N)nc2ccccc12 | nt | 14 | 0 | nt | -6 | -6
Cc1ccccc1Nc1nc(N)nc(COC(=O)c2ccccc2)n1 | 6 | 2 | -9 | 1 | 44 | 58*
O=C(NCc1ccncc1)c1ccc(Cl)c(S(=O)(=O)N2CCOCC2)c1 | -2 | 1 | 0 | 0 | -76* | -81
O=[N+]([O-])c1cccnc1Sc1ccccc1Cl | 0 | -2 | nt | 0 | -1 | -3
COc1cc(/C(C#N)=C/c2ccccc2)c([N+](=O)[O-])cc1OC | -1 | 47* | 0 | -1 | 6 | 3
CCOC(=O)C1CN(C(=O)OCC)CC1=NNC(N)=O (stereo unspecified) | -1 | nt | nt | 0 | nt | nt
COc1ccc(C2=Nn3c([n+](C)c4ccccc43)SC2)cc1 | -4 | 59* | 3 | -5 | -3 | 26
CC(C)c1ccc2c(c1)C1Cc3ccccc3C1N2 (stereo unspecified) | 3 | 51* | -5 | 3 | 26 | 19
CC(=O)Nc1ccc2ccccc2c1[N+](=O)[O-] | 0 | nt | nt | 2 | nt | nt
CC(=O)c1c(C)[nH]c(C(=O)Nc2cccc(C)c2C)c1C | 1 | 55* | -5 | 3 | -3 | -9
O=c1n(-c2ccc(Br)cc2)cnn1-c1ncccc1[N+](=O)[O-] | 3 | 16 | 2 | 4.3* | 36 | 30
c1ccc(Cn2ccc(-c3cnc(-c4ccccc4)s3)n2)cc1 | 6 | -11 | 1 | 0 | 36 | 74*
OCCNc1nc(Nc2ccc(Br)cc2)nc2ccccc12 | nt | 6 | -3 | nt | 8 | -6
Cn1/c(=N/NC(=O)c2ccccc2Br)sc2ccccc21 | 4 | 48* | 1 | 1 | 18 | 12
O=C(N/N=C\c1ccc(Sc2ccccn2)o1)c1cccc(Br)c1 | -3 | 61* | 0 | 2 | 2 | 29
CCN(CC)CCNC(=O)Cn1cnc2sc(C)c(S(=O)(=O)N3CCN(c4ncccn4)CC3)c2c1=O | 1 | -1 | -2 | 0 | nt | nt
O=c1[nH]c(/C(Cl)=C/c2c(F)cccc2Cl)nc2cc(Cl)ccc12 | -2 | 58* | -6 | 0 | -5 | 6
CCn1cnc2c1c(=O)n(CC(=O)NCC(F)(F)F)c(=O)n2Cc1ccccc1 | 1 | 0 | -2 | -1 | -6 | 0
C[C@H](NC(=O)c1[nH]cnc1C(=O)N[C@H](C)c1ccccc1)c1ccccc1 | 3 | 2 | nt | 0 | nt | nt
Cc1cc(C)nc(NS(=O)(=O)c2ccc(NC(=O)CSc3ncn[nH]3)cc2)n1 | -1 | 2 | 2 | 5.8* | -6 | -17
